# Data as given in PubChem BioAssay AID504652 (National Center for Advancing Translational Sciences (NCATS), 2011).
# Several values for one entry are separate records, joined by “and”; a condition that tells them apart may be missing. Equal values may be shown once. Screen size: about 360,000 compounds; about 11,000 (3.1%) were called active. Cut-off read from the data, not from the text of the source: active = activity change below about -30%; inactive = the rest. Only a selection was taken, and actives are over-represented in it overall.
# Molecular target: D(1A) dopamine receptor (Homo sapiens) (UniProt P21728)
# Experiment: Antagonist of Human D 1 Dopamine Receptor: qHTS
# Conditions: HEK293 TREx D1 cells, calcium flux, dopamine EC80; at 10 µM; hits give low values
# Summary of the method: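 Kinetic fluorescence of a calcium dye serves as the read-out. D1-expressing Hek293 Trex cells, induced overnight at 30 C, are exposed to compound for 180 s before an EC80 dopamine addition, then read 180 s further.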
# % is set by controls: 0 for no effect and ±100 for the full control effect.
# Sequence of D(1A) dopamine receptor (Homo sapiens) (P21728 whole entry, looked up): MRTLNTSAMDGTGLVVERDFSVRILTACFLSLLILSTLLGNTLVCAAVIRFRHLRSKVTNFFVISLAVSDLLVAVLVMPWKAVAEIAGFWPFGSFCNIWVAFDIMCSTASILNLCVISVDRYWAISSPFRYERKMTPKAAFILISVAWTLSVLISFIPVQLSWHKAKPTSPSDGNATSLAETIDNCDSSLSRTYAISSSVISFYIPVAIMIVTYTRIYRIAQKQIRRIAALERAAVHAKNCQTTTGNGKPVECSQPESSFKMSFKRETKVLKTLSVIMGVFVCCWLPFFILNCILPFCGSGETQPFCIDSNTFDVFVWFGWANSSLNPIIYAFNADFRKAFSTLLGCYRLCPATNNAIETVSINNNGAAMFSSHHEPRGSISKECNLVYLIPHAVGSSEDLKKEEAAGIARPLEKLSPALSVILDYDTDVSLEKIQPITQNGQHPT
row,SMILES,"activity change, negative = inhibition"
1,Cc1ccc(-n2nc(C)c3c(C)cc(=O)n(CC(=O)Nc4ccc(C(C)C)cc4)c32)cc1,14.4% (inactive)
2,Cc1ccc(NC(=O)c2cccc(S(=O)(=O)N3CCCc4ccccc43)c2)nc1,3.95% (inactive)
3,CCCCN(C)CCCNC(=O)CN1N=C(c2ccc(OC)cc2)CCC1=O,3.24% (inactive)
4,O=S1(=O)CCN2C(=N1)SC1=C2CCN(Cc2ccccc2)C1,2.33% (inactive)
5,NS(=O)(=O)c1ccc(CCNc2nc(C(F)(F)F)nc3ccccc23)cc1,-36% (active)
6,O=C(NCc1ccccc1CN1CCCC1)c1cccc(S(=O)(=O)Nc2ccc(F)cc2)c1,2.42% (inactive)
7,C=CCn1c(=S)[nH]c2scc(-c3ccco3)c2c1=O,-62.9% (active)
8,COc1ccc(C2N=C(N)N=C(N)N2c2ccccc2)cc1OC (centres undefined),-44.6% (active)
9,COc1ccccc1NC(=O)C1=C(C)Nc2nc(SCC(=O)c3ccc(C)cc3)nn2C1c1ccccc1C (centres undefined),4.06% (inactive)
10,O=C(COc1ccccc1)N1CCN=C1SCc1cccc(F)c1,-31.4% (active)
11,COC(=O)c1cc(NC(=O)c2cnc(SC)nc2-c2ccccc2)cc(C(=O)OC)c1,-16.6% (inactive)
12,Cc1ccc(Cl)c(OCC(=O)N(C)CC(=O)Nc2ccc(N3CCOCC3)cc2)c1,-14.5% (inactive)
13,COc1cccc(NC(C)=[N+](C)CCNS(=O)(=O)c2ccc(Cl)cc2)c1,-6.9% (inactive)
14,COc1cccc(CN(C)CC(=O)NCc2ccccc2Cl)c1OC,-23.2% (inactive)
15,NS(=O)(=O)c1ccc(CCNC(=O)CCCCCn2c(=O)[nH]c3ccccc3c2=O)cc1,5.32% (inactive)
16,CCc1nn(CC(=O)Nc2cc(C)cc(C)c2)c(=O)c2cc3sccc3n12,3.41% (inactive)
17,O=C(C1CCCN(S(=O)(=O)c2ccccc2)C1)N1CCN(c2ccc(F)cc2)CC1 (centres undefined),-43.7% (active)
18,CC(=O)Nc1ccc(/C=N/Nc2ccc(C(=O)c3c(C)cc4ccccn34)cc2[N+](=O)[O-])cc1,-18.5% (inactive)
19,Cc1ccc(NC(=O)C(Cc2ccccc2)NS(=O)(=O)c2ccc3c(c2)oc(=O)n3C)cc1C (centres undefined),-42.8% (active)
20,COc1cccc2cc(-c3nc(Cl)c4c5c(sc4n3)CC(C)CC5)c(=O)oc12 (centres undefined),7.27% (inactive)
21,O=C(NCc1ccco1)C1CCCN(S(=O)(=O)c2cnc[nH]2)C1 (centres undefined),6.39% (inactive)

row,SMILES,"activity change, negative = inhibition"
1,CN1CCN(CCNC(=O)Nc2ccc([N+](=O)[O-])cc2)CC1,-6.04% (inactive)
2,Cc1cccc(Cn2c(=O)n(CCC(=O)NCCc3ccc(Cl)cc3)c(=O)c3sccc32)c1,-1.13% (inactive)
3,Cc1cc(C)c(NC(=O)CSc2nc3nccnc3c(=O)n2CCc2c[nH]c3ccccc23)c(C)c1,1.52% (inactive)
4,CCN(C(=O)Cn1cc(S(=O)(=O)N2CCN(c3ccccc3F)CC2)c2ccccc2c1=O)c1ccc(C)c(C)c1,-3.49% (inactive)
5,C[C@H](NC(=O)C1CC(=O)N(c2ccc3c(c2)OCCO3)C1)C(=O)N1CCC(C(=O)O)CC1 (some centres undefined),9.3% (inactive)
6,CCOC(=O)c1cnc2c(C)cc(C)cc2c1Nc1ccc(N2CCOCC2)cc1,15.4% (inactive)
7,COc1ccc(NC(=O)CSc2nccn2Cc2ccc3c(c2)OCO3)cc1,6.87% (inactive)
8,CC(=O)N1CCCc2cc(S(=O)(=O)N3CCC(C(=O)NCc4ccc(F)cc4)CC3)ccc21,-2.54% (inactive)
9,CC(C)CNS(=O)(=O)c1ccc(CCC(=O)NCc2ccc(Cl)cc2)cc1,3.95% (inactive)
10,COc1cc(NC(=O)COc2ccccc2Cl)ccc1NC(=O)C(C)C,0.361% (inactive)
11,CCc1ccc(S(=O)(=O)c2nnn3c2nc(N2CCN(CC)CC2)c2sccc23)cc1,8.88% (inactive)
12,COc1cc(NC(=O)c2ccccc2NS(=O)(=O)c2ccc(Cl)s2)cc(OC)c1,-11.8% (inactive)
13,COc1ccccc1NC(=O)CCC(=O)N1CC(C)Oc2ccc(C)cc21 (centres undefined),7.34% (inactive) and 2.65% (inactive)
14,O=C1c2cccc3c([N+](=O)[O-])ccc(c23)C(=O)N1CC1CCCO1 (centres undefined),-30.6% (active)
15,COC(=O)c1sccc1NN1C(=O)c2ccccc2C1=O,-47.9% (active)
16,CCOCCc1nn2c(=O)cc(COC(=O)CNC(=O)c3ccc(C(C)(C)C)cc3)nc2s1,-0.812% (inactive)
17,NS(=O)(=O)c1ccc(CNC(=O)c2cccc(S(=O)(=O)N3CCc4ccccc43)c2)cc1,-4.68% (inactive)
18,CC(=O)N1CCCc2cc(S(=O)(=O)N3CCC(C(=O)NCc4ccc(C)cc4)CC3)ccc21,12.1% (inactive)
19,COc1cc(NC(=S)NCc2ccco2)c(OC)cc1Cl,-9.33% (inactive)
20,O=[N+]([O-])c1cccc(S(=O)(=O)NCc2ccccn2)c1,8.53% (inactive)
21,CC(=O)c1ccc(NC(=O)c2ccc(-n3cncn3)c([N+](=O)[O-])c2)cc1,2.28% (inactive)

row,SMILES,"activity change, negative = inhibition"
1,S=C(Nc1ccc(Br)cc1)NC1CCN(Cc2ccccc2)CC1,-68.5% (active)
2,CCOc1c2ccc(C(=O)NCc3ccc4c(c3)OCO4)cc2nn1C,3.09% (inactive)
3,CCOc1ccc(CNC(=O)c2ccc3c(c2)nnn3C2CCCC2)cc1,-28.9% (inactive)
4,O=C(NCCCN1CCOCC1)c1cc(-c2ccc(Cl)cc2)on1,7.89% (inactive)
5,Cc1cc(NC(=O)CC(C)C)cc(-c2nc3ncccc3o2)c1O,13.5% (inactive)
6,CCOC(=O)c1cc(NC(=O)c2ccc(F)cc2)c(=O)n2c1oc1ccccc12,0.884% (inactive)
7,NC(=O)NCCCC(=O)O,-51% (active)
8,Cc1nc2c(-c3ccc(F)cc3)c(C)nn2c(C)c1CCC(=O)NCc1ccco1,-61.2% (active)
9,Fc1ccccc1Cn1cnc(NC(=S)NCCc2ccccc2)n1,0.584% (inactive)
10,CC1(C)NC(=O)N(CCOc2cccc(Oc3ccccc3)c2)C1=O,1.02% (inactive)
11,O=C(O)C(c1ccccc1)C1(O)CCCCC1 (centres undefined),-1.48% (inactive)
12,COc1cccc(CNC(=O)Cc2csc(Nc3nc(=S)[nH]c4ccccc34)n2)c1,-0.499% (inactive)
13,CCOc1ccc(-c2cc3nc(C4CCN(C(=O)OC(C)(C)C)CC4)c(C(=O)Nc4cccc(CC)c4)cn3n2)cc1,2.76% (inactive)
14,O=c1c(=O)n(Cc2c(F)cccc2Cl)ccn1Cc1ccccc1,-3.28% (inactive)
15,COc1cc(OC)cc(-c2nc3nc(C)c(CCC(=O)NCc4ccco4)c(C)n3n2)c1,-2.94% (inactive)
16,COc1ccc(CCNC(=O)Cn2c(=O)n(-c3ccccc3)c(=O)c3c(C)c(C)sc32)cc1OC,2.12% (inactive)
17,CCOc1ccccc1N(CC)C(=O)Nc1cn(C)c(=O)c2ccccc12,-33.9% (active)
18,CCN1CCN(Cc2c(O)ccc3c(=O)c(-c4ccc(OC)c(OC)c4)c(C(F)(F)F)oc23)CC1,10.8% (inactive)
19,O=C(NC1(C(F)(F)F)N=C(c2ccccc2)N(C2CCCCC2)C1=O)c1ccccc1F (centres undefined),-5.87% (inactive)
20,O=C(O)c1ccc(Cn2c(SCc3ccc(F)cc3)nc3ccncc32)cc1,11.2% (inactive)
21,CN1c2ccc(Cl)cc2-c2nc(SCC(=O)Nc3cc(F)ccc3F)ncc2S1(=O)=O,24.7% (inactive)

row,SMILES,"activity change, negative = inhibition"
1,COc1ccc(N2CCN(C(=O)CSCc3nc(-c4ccccc4Cl)oc3C)CC2)cc1,-24.8% (inactive)
2,Cc1ccc(S(=O)(=O)c2nnn3c2nc(N2CCN(c4ccccc4F)CC2)c2cc(Cl)ccc23)cc1C,-0.0376% (inactive)
3,COc1ccc(C2/C(=C(/O)c3ccccc3)C(=O)C(=O)N2c2ncccn2)cc1OC (centres undefined),2.93% (inactive)
4,N#Cc1c(NC(=O)C2CCCO2)sc2c1CCCCC2 (centres undefined),-19.1% (inactive)
5,CCOC(=O)c1ccc(NC(=O)CCn2cnnn2)cc1,14.2% (inactive)
6,CCN(CC)S(=O)(=O)c1ccc2c(c1)nc(CN(C)C(=O)Nc1ccc(Cl)cc1)n2C,-30.4% (active)
7,COc1cn(CC(=O)Nc2cccc(C)c2C)c(CN2CCCCC2)cc1=O,-18.9% (inactive)
8,Cc1c(CNC(C)c2ccccc2)c(C(=O)O)c(C)n1Cc1c(F)cccc1Cl (centres undefined),18.6% (inactive)
9,CCN(CC)c1ccc(NS(=O)(=O)c2cc(-c3cc(C)no3)ccc2C)c(C)c1,-8.08% (inactive)
10,COc1ccc(S(=O)(=O)NCC(c2ccc(N(C)C)cc2)N2CCc3ccccc32)cc1OC (centres undefined),-64.5% (active)
11,COc1ccccc1-c1cc2nc(C)c(CCC(=O)NC3CCCCC3)c(C)n2n1,2.22% (inactive)
12,CC(=O)c1cccc(Nc2ccc3cc(S(=O)(=O)N4CCC(C)CC4)ccc3n2)c1,13.5% (inactive)
13,CC1CCc2noc(NC(=O)c3ccc([N+](=O)[O-])cc3)c2C1 (centres undefined),-19.9% (inactive)
14,O=C(NCCCN1CCN(c2ccc(F)cc2)CC1)Nc1ccc([N+](=O)[O-])cc1,-54.6% (active)
15,Cc1ccc2c(c1)c1c(c(=O)n(-c3ccccc3)c(=O)n1CC(=O)c1ccc(Cl)cc1)n2C,-16% (inactive)
16,Cn1nc(C(F)(F)F)c2cc(C(=O)N3CCOCC3)sc21,6.73% (inactive)
17,Cc1ccc(NC(=O)Nc2ccccc2)c(Br)c1,-35.1% (active)
18,Cc1nn(Cc2ccccc2)c(C)c1CNC(=O)c1ccc(F)c(S(=O)(=O)N2CCOCC2)c1,-20.4% (inactive)
19,Nc1nc(NC(=O)/C=C/c2ccc(F)cc2)nn1-c1ccccc1,8.35% (inactive)
20,COc1cccc(C(=O)N(Cc2cccc(Cl)c2)Cc2ccco2)c1,-12.2% (inactive)
21,COc1ccccc1OCCNCC(O)COc1cccc2[nH]c3ccccc3c12 (centres undefined),-58.7% (active) and -69% (active)
